Assay: yeast growth modulation, basal conditions, primary screen, YJM789 clinical isolate, OD600, 24 h (AID 1089);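 further: growth of clinical yeast isolate S. cerevisiae YJM 789 seeded 1000 cells per well; test concentration not given here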
Details: S. cerevisiae YJM789 growth, higher = more signal, called active from +8 up or from −8 down

z-score, inactive:
CCOC(=O)NN=C1C[C@@H](O)[C@@H](O)[C@@H]2[C@@H]3C(=O)N([C@@H](C)c4ccccc4)C(=O)[C@@H]3CC[C@@H]12 -0.707
COC(=O)[C@@H]1CC[C@H](C)[C@@H](c2ccc(C)cc2)N1C(=O)c1ccc(C=NO[C@@H](C)c2cn([C@H](CO)Cc3ccccc3)nn2)cc1 0.76
O=C1CCCC=C1C(O)CCOC(c1ccccc1)(c1ccccc1)c1ccccc1 (stereo unspecified) 0.162
COC(=O)CC=C[C@@H](C)[C@@H]1C=C[C@H](O)[C@@H](CO)O1 0.773
C[C@@H](ON=C1[C@H]2CCn3c(=O)n(-c4ccccc4)c(=O)n3[C@H]2[C@H](O)[C@@H]2O[C@H]12)c1cn([C@@H]2COC[C@H]2O)nn1 -0.638
CO[C@@H]1COC(=O)[C@H](CCSC)NC(=O)CC=C[C@@H](C)COC(=O)CCC[C@H]1C -1.16
COc1cccc([C@@H]2Oc3ccc(OC)cc3C(=O)[C@H]2O)c1 -2.23
C=CC1=C[C@H](O)[C@@H]2O[C@@H]2C12OCCCO2 -0.532
CCOC(=O)NN=C1C[C@@H](O)[C@@H](O)[C@@H]2[C@@H]3C(=O)N(Cc4ccccc4)C(=O)[C@@H]3CC[C@H]12 -0.907
COC(=O)[C@@H]1CC[C@H](C)[C@@H](c2ccc(C)cc2)N1C(=O)c1ccc(C=NO[C@H](C)c2cn([C@H](CO)Cc3ccccc3)nn2)cc1 0.149
COc1cc(O)c(C(=O)C=Cc2ccc3c(c2)OCO3)c(OC)c1 1.11
